Some test systems named below: EKVX NSCLC; SN12C renal; UO-31 renal; TK-10 renal; ACHN renal; CAKI-1 renal; A498 renal; CCRF-CEM leukemia; MOLT-4 leukemia; RPMI-8226 leukemia; OVCAR-5 ovarian; OVCAR-4 ovarian; SK-OV-3 ovarian; IGROV1 ovarian; OVCAR-3 ovarian; HS 578T breast; NCI/ADR-RES ovarian; SK-MEL-2 melanoma; SR leukemia; OVCAR-8 ovarian.
Assay in all cases: NCI-60 one-dose screen, 48 h (100 = growth as untreated, 0 = no growth, -100 = all killed)
Common to all, as to settings: 10 µM unless noted

This is part of a sample that, as a whole, favours compounds with a hit. Of some 83,000 tested, about 20% had one in any assay.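 Compound tested at a single concentration for 48 hours in 96-well plates; a percent growth value below 10 was scored as active.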 A number with no mark means an inactive call. The source made the active and inactive calls.

With `COc1cc(-c2n[nH]nc2-c2ccccn2)cc(OC)c1OC`, the growth in the test on EKVX NSCLC was 94.6%; in the test with SN12C renal, 89.7%; in the test with UO-31 renal it was 87.7%; in the test with TK-10 renal, 151%; with ACHN renal it was 94.8%; in the test on CAKI-1 renal, 124%. In addition, the growth with A498 renal was 118%; with CCRF-CEM leukemia it was 97.7%; in the test on MOLT-4 leukemia, 96.6%; with RPMI-8226 leukemia it was 85.1%; with OVCAR-5 ovarian, 100%; in the test with OVCAR-4 ovarian, 88.2%. Besides, the growth with SK-OV-3 ovarian is 98.5%; in the test with IGROV1 ovarian, 78.2%; in the test on OVCAR-3 ovarian, 102%; with HS 578T breast it was 98%; with NCI/ADR-RES ovarian, 77.9%.
As to `COC(=O)[C@H](CCCCNC(=O)OCc1ccccc1)NC(=O)[C@@H](NC(=O)Nc1cc(C(F)(F)F)cc(C(F)(F)F)c1)C(C)C`, the growth was -77.3% [100 µM] (active) with SK-MEL-2 melanoma; -88.3% [100 µM] (active) with SN12C renal; -88.6% [100 µM] (active) in the test with UO-31 renal; -99.4% [100 µM] (active) with ACHN renal; -36.3% [100 µM] (active) with CAKI-1 renal; -5.02% [100 µM] (active) in the test on A498 renal. The growth with MOLT-4 leukemia is -7.72% [100 µM] (active); in the test on SR leukemia it was -23.3% [100 µM] (active); in the test with RPMI-8226 leukemia it was -20.6% [100 µM] (active); in the test on OVCAR-8 ovarian, -22.1% [100 µM] (active); with OVCAR-5 ovarian it was 41.6% [100 µM]; with OVCAR-4 ovarian it was -68.8% [100 µM] (active). For the same molecule, the growth with SK-OV-3 ovarian is -23.4% [100 µM] (active); in the test on IGROV1 ovarian, -61% [100 µM] (active); in the test with OVCAR-3 ovarian, -92.5% [100 µM] (active); in the test with HS 578T breast it was -1.7% [100 µM] (active); in the test on NCI/ADR-RES ovarian it was 60.4% [100 µM].
Take `COC(=O)[C@H](Cc1cn(C)cn1)NC(=O)[C@@H](NC(=O)Nc1cc(C(F)(F)F)cc(C(F)(F)F)c1)C(C)C`: the growth with SK-MEL-2 melanoma was -88.7% [100 µM] (active); with SN12C renal it was -85.8% [100 µM] (active); in the test with UO-31 renal, -94.9% [100 µM] (active); with ACHN renal it was -98.4% [100 µM] (active); in the test with CAKI-1 renal it was -91.3% [100 µM] (active); in the test with A498 renal, -89.4% [100 µM] (active). Besides, the growth was -56.2% [100 µM] (active) in the test on MOLT-4 leukemia; -33.5% [100 µM] (active) in the test on SR leukemia; -42.9% [100 µM] (active) in the test on RPMI-8226 leukemia; -80% [100 µM] (active) with OVCAR-8 ovarian; -96.1% [100 µM] (active) in the test on OVCAR-5 ovarian; -96.5% [100 µM] (active) in the test on OVCAR-4 ovarian. Besides, the growth in the test with SK-OV-3 ovarian is -100% [100 µM] (active); with IGROV1 ovarian it was -70.9% [100 µM] (active); in the test with OVCAR-3 ovarian it was -97.3% [100 µM] (active); in the test with HS 578T breast, 0.492% [100 µM] (active); in the test with NCI/ADR-RES ovarian, -21.6% [100 µM] (active).
As to `Fc1ccc(-c2nn3c(-c4cc(C(F)(F)F)cc(C(F)(F)F)c4)nnc3s2)cc1`, the growth was -33.3% (active) in the test with SK-MEL-2 melanoma; 46.7% with SN12C renal; -40% (active) in the test on TK-10 renal; 11.6% with ACHN renal; 69.8% in the test on CAKI-1 renal; -18.5% (active) with A498 renal. For the same molecule, the growth in the test on CCRF-CEM leukemia was 87%; in the test on MOLT-4 leukemia it was 93%; in the test on RPMI-8226 leukemia, 95.6%; with OVCAR-8 ovarian, 20%; in the test on OVCAR-5 ovarian it was 95.1%; with OVCAR-4 ovarian it was 21.7%. The growth in the test with SK-OV-3 ovarian is -36.1% (active); with IGROV1 ovarian it was 21.6%; in the test with OVCAR-3 ovarian it was 12.7%; in the test on HS 578T breast it was 24.8%; with NCI/ADR-RES ovarian, 40.9%.
As for `N[C@H](CS)C(=O)O`, the growth was 97.7% in the test on EKVX NSCLC; 107% in the test on SN12C renal; 92.4% with UO-31 renal; 97.3% in the test with TK-10 renal; 102% with ACHN renal; 70.4% in the test on CAKI-1 renal. The growth in the test on A498 renal is 117%; with CCRF-CEM leukemia, 90.8%; in the test with MOLT-4 leukemia, 104%; in the test on RPMI-8226 leukemia it was 101%; with OVCAR-5 ovarian, 103%; with OVCAR-4 ovarian, 102%. The growth with SK-OV-3 ovarian is 107%; in the test with OVCAR-3 ovarian it was 122%; in the test with HS 578T breast, 115%; in the test on NCI/ADR-RES ovarian, 112%.
For the molecule `FC(F)(F)c1cc(-c2nnc3n2N=C(N2CCCC2)CS3)cc(C(F)(F)F)c1`, the growth is 80.6% in the test with EKVX NSCLC; 69.2% in the test with SN12C renal; 48.8% in the test on UO-31 renal; -22.1% (active) in the test with TK-10 renal; 47.1% with ACHN renal; 87.7% with CAKI-1 renal. For the same molecule, the growth is 10.6% with A498 renal; 86.4% with CCRF-CEM leukemia; 90.5% in the test on MOLT-4 leukemia; 95% in the test on RPMI-8226 leukemia; 74.4% in the test on OVCAR-8 ovarian; 106% with OVCAR-5 ovarian. Besides, the growth in the test with OVCAR-4 ovarian is 102%; in the test with SK-OV-3 ovarian it was 21%; with IGROV1 ovarian, 87%; with OVCAR-3 ovarian it was 53.6%; with HS 578T breast, 46.8%; in the test with NCI/ADR-RES ovarian, 80.2%.
For the molecule `O=C1c2cccc3c([N+](=O)[O-])ccc(c23)C(=O)N1CCCCl`, the growth in the test with SK-MEL-2 melanoma was -94.9% [100 µM] (active); with SN12C renal, -93.1% [100 µM] (active); in the test on UO-31 renal it was -86.6% [100 µM] (active); in the test with ACHN renal it was -96.1% [100 µM] (active); in the test with CAKI-1 renal, -91.4% [100 µM] (active); in the test on A498 renal it was -92.4% [100 µM] (active). The growth in the test on MOLT-4 leukemia is -11.3% [100 µM] (active); with SR leukemia, -6.13% [100 µM] (active); in the test on RPMI-8226 leukemia, -11.6% [100 µM] (active); in the test on OVCAR-8 ovarian it was -64.2% [100 µM] (active); in the test on OVCAR-5 ovarian, -92.5% [100 µM] (active); in the test on OVCAR-4 ovarian it was -97% [100 µM] (active). The growth in the test on SK-OV-3 ovarian was -99.6% [100 µM] (active); with IGROV1 ovarian, -57.7% [100 µM] (active); with OVCAR-3 ovarian, -87.1% [100 µM] (active); in the test with HS 578T breast, 23.3% [100 µM]; with NCI/ADR-RES ovarian, -37.9% [100 µM] (active).
As to `COc1ccc(NC(=O)c2ccc(-c3ccccc3)cc2)c(C(N)=O)c1`, the growth in the test on SK-MEL-2 melanoma is 99.6%; in the test with SN12C renal, 96.6%; with TK-10 renal, 118%; with ACHN renal, 102%; in the test with CAKI-1 renal it was 103%; in the test on A498 renal, 97%. The growth in the test on CCRF-CEM leukemia was 90%; in the test with MOLT-4 leukemia, 84.6%; in the test on SR leukemia it was 72.2%; in the test with RPMI-8226 leukemia it was 96.3%; with OVCAR-8 ovarian, 108%; with OVCAR-5 ovarian, 112%. Further, the growth in the test with OVCAR-4 ovarian is 115%; in the test on SK-OV-3 ovarian it was 98.5%; in the test on IGROV1 ovarian, 102%; in the test with OVCAR-3 ovarian it was 96.6%; with HS 578T breast, 104%; in the test on NCI/ADR-RES ovarian, 98.2%.

The values above are taken from PubChem BioAssay (NCI).
